# PubChem BioAssay (NCI)
# About 79,000 compounds went through this panel and 15% of them were active in at least one assay; those are over-represented in the sample as a whole. Unmarked numbers belong to inactive results. Active and inactive are the calls of the source. Cut-off read from the data, not from the text of the source: active = growth inhibition above about 70%; inactive = the rest.
# Tests used:
# [1] = NCI Yeast Anticancer Drug Screen. Data for the rad50 strain (AID 155);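 note: 0% = growth of vehicle-only cultures of the same strain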; conditions: S. cerevisiae rad50 strain growth inhibition, stronger effect = higher value
# Procedure, shortened: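 Genetically altered yeast (DNA repair pathway); compound treatment; growth inhibition vs vehicle ctrl.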
# [2] = NCI Yeast Anticancer Drug Screen. Data for the mec2-1 strain (AID 157); conditions: S. cerevisiae mec2-1 strain, stronger effect = higher value
# Procedure, shortened: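 Compounds were applied to mec2-1 yeast cells. Their growth was then compared with that of vehicle-treated cultures to give growth inhibition.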
# [3] = NCI Yeast Anticancer Drug Screen. Data for the sgs1 mgt1 strain (AID 161);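 note: 0% = growth of cultures given vehicle only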; conditions: S. cerevisiae sgs1 mgt1 strain, stronger effect = higher value
# Procedure, shortened: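 Yeast cells carrying a defined DNA-repair defect were exposed to test compounds. Growth inhibition was measured relative to vehicle-treated controls.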
# [4] = NCI Yeast Anticancer Drug Screen. Data for the cln2 rad14 strain (AID 165);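 note: 0% = growth equal to vehicle treated cultures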; conditions: S. cerevisiae cln2 rad14 strain, stronger effect = higher value
# Procedure, shortened: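 Strain: cln2 rad14 yeast, altered in cell cycle control and DNA damage repair. Read-out: growth inhibition vs vehicle.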
# [5] = NCI Yeast Anticancer Drug Screen. Data for the bub3 strain (AID 167); conditions: S. cerevisiae bub3 mutant strain, stronger effect = higher value
# Procedure, shortened: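 Yeast carrying a defined mutation is treated with each compound, and growth is compared with that of vehicle-exposed cells to give inhibition.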
# [6] = NCI Yeast Anticancer Drug Screen. Data for the mlh1 rad18 strain (AID 175); conditions: S. cerevisiae mlh1 rad18 strain growth inhibition, stronger effect = higher value
# Procedure, shortened: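 A repair-deficient yeast strain is exposed to test compound, and growth is scored relative to vehicle-treated controls.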
# [7] = at 5.0 µM (retest, dose inferred, filed as 0.5)
# [8] = at 50.0 µM (retest, dose inferred, filed as 5.0)
Compound,"growth inhibition [1, 7]","growth inhibition [1, 8]",growth inhibition ([1]; at 50.0 µM),"growth inhibition [2, 7]","growth inhibition [2, 8]",growth inhibition ([2]; at 50.0 µM),"growth inhibition [3, 7]","growth inhibition [3, 8]",growth inhibition ([3]; at 50.0 µM),"growth inhibition [4, 7]","growth inhibition [4, 8]",growth inhibition ([4]; at 50.0 µM),"growth inhibition [5, 7]","growth inhibition [5, 8]",growth inhibition ([5]; at 50.0 µM),"growth inhibition [6, 7]","growth inhibition [6, 8]",growth inhibition ([6]; at 50.0 µM)
CCCc1cc(=O)oc2c3c(c4c(c12)OC(C)(C)CC4)O[C@H](C)[C@H](C)C3=O,-7%,99% (active),88.5% (active),-18%,99% (active),91.6% (active),-12%,99% (active),88.2% (active),-6%,98% (active),90.3% (active),-18%,99% (active),91.1% (active),-5%,99% (active),84.7% (active)
Cc1ccc(S(=O)(=O)NCCCSCCO)cc1,6%,45%,80.2% (active),-45%,91% (active),84.4% (active),-12%,25%,70.4% (active),9%,57%,74% (active),-11%,63%,74.2% (active),-1%,90% (active),54.6%
O=[N+]([O-])c1ccccc1C(c1ccc2ccccc2c1O)N1CCOCC1 (configuration not stated),99% (active),95% (active),97.5% (active),100% (active),97% (active),97.8% (active),99% (active),98% (active),94.8% (active),78% (active),96% (active),97% (active),99% (active),97% (active),95.8% (active),98% (active),97% (active),95.4% (active)
CCCCN(CCCC)CCCC(O)c1c2ccc(Cl)cc2nc2ccc(OC)cc12 (configuration not stated),1%,24%,18.1%,-1%,5%,30%,26%,11%,18.9%,-3%,0%,25.6%,3%,10%,47.8%,3%,23%,70.7% (active)
Brc1ccc2[nH]c3nc4ccc5ccccc5c4nc3c2c1,2%,1%,-2.35%,3%,1%,20.8%,0%,0%,7.15%,6%,-1%,71% (active),6%,0%,12.4%,6%,2%,-3.25%
NC(=S)N1N=C2c3ccccc3CCC[C@H]2[C@@H]1c1ccccc1,23%,34%,73.2% (active),16%,27%,70.1% (active),21%,43%,77.1% (active),12%,13%,63.9%,25%,47%,74.2% (active),17%,48%,69.5%
Fc1ccc2nncc(SCc3ccccc3)c2c1,1%,97% (active),97.9% (active),10%,99% (active),97.2% (active),11%,98% (active),93.2% (active),3%,95% (active),91.5% (active),2%,97% (active),97% (active),-2%,98% (active),95.5% (active)
CSc1nc(C)cc(SCc2ccc(Cl)cc2Cl)n1,-3%,4%,-20.9%,-3%,-7%,-20.6%,-2%,8%,-0.95%,2%,-1%,-36.7%,2%,18%,75% (active),-2%,21%,-25.4%
O=P(Nc1ccccc1)(OCc1ccccc1)OCc1ccccc1,-4%,98% (active),98.5% (active),12%,99% (active),94.7% (active),-4%,99% (active),98.8% (active),13%,99% (active),67%,0%,99% (active),40.8%,5%,99% (active),99.1% (active)
O=C1CCSC(=S)N1c1ccc(Br)c(Cl)c1,13%,94% (active),39.8%,9%,94% (active),39.4%,52%,99% (active),72.3% (active),-4%,79% (active),12.7%,-4%,98% (active),13.8%,29%,99% (active),69.5%
COc1ccc(C2CC(c3sc(Nc4ccc(C)cc4)nc3C)=NN2)cc1 (configuration not stated),-1%,20%,80.3% (active),-33%,60%,62%,-2%,16%,71.4% (active),-1%,38%,69.1%,-4%,32%,12.2%,-2%,31%,59.9%
O=[N+]([O-])c1ccc(/C=N/O)s1,-11%,99% (active),99.5% (active),3%,100% (active),99.7% (active),-7%,99% (active),97.7% (active),10%,95% (active),99.2% (active),-17%,99% (active),99.7% (active),12%,99% (active),99.3% (active)
CC1=CC(C)C(C)N(CCNC(=O)Nc2ccccc2)c2ccccc21 (configuration not stated),17%,51%,77.2% (active),16%,33%,80.9% (active),14%,71% (active),80.6% (active),22%,80% (active),75.5% (active),-14%,75% (active),84.2% (active),14%,66%,70.2% (active)
O=C(O)/C=C/c1ccc2c(c1)CCCC2,0%,83% (active),90.1% (active),-8%,66%,73% (active),3%,79% (active),73.5% (active),-28%,70% (active),85.3% (active),-11%,70% (active),64%,-19%,87% (active),62.9%
CCC(C)(C[NH-])C[NH-].[Cl][Pt+2][Cl],13%,27%,28%,19%,28%,45.9%,18%,28%,3.9%,26%,34%,10.4%,11%,28%,-14.7%,25%,42%,-17.6%
CC(C)c1cc(C(C)C)c(Cl)c(Cl)c1O (tested in a mixture with another compound),1%,44%,99.3% (active),3%,100% (active),99.5% (active),6%,98% (active),99.5% (active),5%,73% (active),98.9% (active),0%,77% (active),87.5% (active),-1%,14%,84.5% (active)
CCN(CC)CC(O)c1ccc(/C=C/c2ccc(Cl)cc2)cc1 (configuration not stated),12%,95% (active),98.1% (active),6%,97% (active),98% (active),8%,98% (active),58.5%,12%,97% (active),98.7% (active),17%,96% (active),98.6% (active),15%,97% (active),98.4% (active)
Cc1cc(C2CCCCC2)n(O)c(=O)c1,98% (active),99% (active),98.8% (active),98% (active),99% (active),99.2% (active),98% (active),99% (active),99.5% (active),96% (active),98% (active),99.3% (active),96% (active),99% (active),98.7% (active),98% (active),99% (active),99.3% (active)
CN(C)c1nc(N(C)C)sc(=O)n1,0%,91% (active),85% (active),-4%,28%,25.8%,2%,78% (active),69%,8%,26%,1.5%,-10%,37%,-3.6%,9%,86% (active),76.3% (active)
